Sampled rows, rich in hits. Any-hit rate of the full collection: about 12%.
BAZ2B block: qHTS Assay for Inhibitors of BAZ2B | AlphaScreen BAZ2B-H3K14Ac peptide displacement | Bromodomain adjacent to zinc finger domain protein 2B (Homo sapiens), Q9UIF8 | Potency, µM (series often up to 114 µM), actives largely listed as inhibitors | AID 504333, 2011 | 4.4% of 360,000 active; also: nearly all actives have a fitted effect of over 60% in size
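BAZ2B (50 nM) with biotin-H3(5-23)K14Ac peptide (50 nM) in PBS pH 7.4, 0.01% Tween-20, preformed 30 min, then compound 30 min at room temperature; top concentration 110uM. AlphaScreen streptavidin donor/nickel chelate acceptor beads (10 ug/mL final), 20 min dark, signal read.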
PLK1 PBD block: qHTS for Inhibitors of PLK1-PDB (polo-like kinase 1 - polo-box domain): Primary Screen; Serine/threonine-protein kinase PLK1 (Homo sapiens), P53350; Plk1 PBD binding of FITC phosphopeptide, fluorescence polarization; 2.8% of 360,000 active; Potency, µM, actives largely listed as inhibitors; AID 720504, 2013; also: series mostly up to about 57 µM; nearly all actives have a fitted effect of over 65% in size
JMJD2A Tudor inh: qHTS Assay for Inhibitors of JMJD2A-Tudor Domain; 4.4% of 390,000 active; Potency, µM (doses to about 114 µM), hits mostly inhibitors; AlphaScreen JMJD2A-Tudor / H3K4me3 peptide binding; also: nearly all actives have a fitted effect of over 50% in size
PI5P4K alpha inh: qHTS for Inhibitors of phosphatidylinositol 5-phosphate 4-kinase (PI5P4K). AID 652105, 2013. PI5P4Kalpha enzyme, ADP-Glo luminescence, 60 min; stronger effect = lower value. 1.2% of 330,000 active. max response, %. Phosphatidylinositol 5-phosphate 4-kinase type-2 alpha (Homo sapiens), P48426; active = max response of -50% or lower; inconclusive = between -30% and -50%; inactive = -30% or higher; also: value at the top dose of about 77 µM
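ADP-Glo luminescence end-point read after a 60 min room-temperature kinase reaction of PI5P4Kalpha plus substrate, initiated with ATP at 5 microM final. Buffer: 0.038 M HEPES pH 7.4, EGTA, 0.1% CHAPS, 5% DMSO.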
G9a inh: qHTS Assay for Inhibitors of Histone Lysine Methyltransferase G9a; Histone-lysine N-methyltransferase EHMT2 (Homo sapiens), Q96KQ7; G9a H3K9 monomethylation, AlphaScreen, 2 h; Potency, µM (series often up to 102 µM), actives largely listed as inhibitors; 8.8% of 350,000 active; also: nearly all actives have a fitted effect of over 75% in size
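Readings reflect AlphaScreen signal from monomethyl-H3K9 antibody detection. HMT at 20 nM; substrate b-H3K9 500 nM; cofactor SAM 20 uM; 2 h RT reaction; compounds tested as titrations in qHTS with 15 min preincubation.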
HP1b binding inh: HTS for Inhibitors of HP1-beta Chromodomain Interactions with Methylated Histone Tails. AID 540317, 2011. Potency, µM (top dose mostly 114 µM), usual class: inhibitors. 0.56% of 390,000 active. Chromobox protein homolog 1 (Homo sapiens), P83916. AlphaScreen HP1-beta / biotin-H3K9me3 peptide binding; also: nearly all actives have a fitted effect of over 70% in size
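HP1-beta protein (50 nM final) preincubated 30 min at room temperature with biotinylated H3(1-18)K9me3 peptide (50 nM) in PBS pH 7.4, 0.01% Tween-20, then compound added for 30 min. AlphaScreen streptavidin donor/nickel chelate acceptor beads (10 ug/mL final), 30 min dark, luminescence read.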
Each line names hits and unclear results; the compound was inactive in the other large screens. Unless noted, calls follow the shape of the dose curve; as a rule, active = well fitted curve in the direction sought with a large enough effect; inconclusive = small, poorly fitted or top-dose-only effect, or another doubt; inactive = no such curve, though single readings can be large; an effect the other way counts as inactive or inconclusive.

Cc1nc2c(C(=O)NCCc3ccccc3)cnn2c(C)c1Cc1c(F)cccc1Cl	none (no result: PLK1 PBD block, PI5P4K alpha inh)
COc1cccc(C2=CC(c3ccc(N(C)C)cc3)n3nnnc3N2)c1 (configuration not stated)	G9a inh inconclusive
CN1CCc2nc(SCCOc3ccccc3)c(C#N)cc2C1	G9a inh inconclusive (no result: PI5P4K alpha inh)
CCCCCOC(=O)CSc1nc2sc3c(c2c(=O)n1Cc1ccccc1)CC(C)(CC)OC3 (configuration not stated)	none (no result: PLK1 PBD block, PI5P4K alpha inh)
O=C(Nc1nc2ccc(Oc3ccccc3)cc2s1)c1cc([N+](=O)[O-])ccc1N1CCOCC1	BAZ2B block inconclusive, G9a inh 16µM
O=C(N/N=C/c1ccncc1)c1cccc(S(=O)(=O)Nc2ccc(Cl)cc2)c1	BAZ2B block 20µM
COCCNC(=S)NN(c1ccccc1)c1ccccc1	PLK1 PBD block 27µM, G9a inh 28µM
COc1ccc(OC)c(C2C=C(C34CC5CC(CC(C5)C3)C4)NC(=S)N2)c1 (configuration not stated)	BAZ2B block 32µM, JMJD2A Tudor inh inconclusive, G9a inh inconclusive, HP1b binding inh inconclusive
O=[N+]([O-])c1ccc(N2CCOCC2)c(S(=O)(=O)N2CCOCC2)c1	none (no result: BAZ2B block)
CC1(C)C(=O)NC(=O)N1Cc1ccccc1	none
Cc1cccc(NC(=S)NCc2ccccn2)c1	PLK1 PBD block inconclusive, JMJD2A Tudor inh inconclusive, G9a inh 70.8µM
CN1CCN(S(=O)(=O)c2cccc(C(=O)Nc3cc(C(F)(F)F)ccc3N3CCCCC3)c2)CC1	G9a inh 44.7µM
CCOc1ccc2oc(-c3ccccc3)c(C(N)=O)c2c1	G9a inh inconclusive
Nc1nc(NC(=O)CCC(=O)O)nn1-c1ccccc1	BAZ2B block 50µM, JMJD2A Tudor inh 22µM (no result: G9a inh)
Cc1ccc(S(=O)(=O)N2CCN(c3nc(-c4cccs4)cc4ccccc34)CC2)cc1	none (no result: BAZ2B block, PLK1 PBD block, PI5P4K alpha inh, G9a inh)
O=C(CNC(=O)c1ccccc1)OC(Cc1ccccc1)C(=O)Nc1cc(C(F)(F)F)ccc1Cl (configuration not stated)	none (no result: BAZ2B block, PLK1 PBD block, PI5P4K alpha inh, G9a inh, HP1b binding inh)
C=CCNC(=S)Nc1sc2c(c1C(N)=O)CCCC2	PLK1 PBD block 13.4µM, PI5P4K alpha inh inconclusive, G9a inh 17.8µM, HP1b binding inh inconclusive
O=C(NC(NCc1ccccc1)C(Cl)(Cl)Cl)c1cccnc1 (configuration not stated)	none
O=S(=O)(NCCN1CCOCC1)c1ccc(Cl)c(Cl)c1	G9a inh inconclusive
O=C(N/N=C/c1c(O)ccc2ccccc12)c1ccc[n+](CCO)c1	BAZ2B block 12.6µM, JMJD2A Tudor inh 28.2µM, G9a inh inconclusive
CCOC(=O)C1CCN(S(=O)(=O)c2ccc3c4c2CC(=O)N4CC(C)S3)CC1 (configuration not stated)	G9a inh 35µM
O=C(Nc1cccs1)OCCN1CCN(Cc2ccccc2)CCC1=O	G9a inh 45µM
C#CCOCCOCCOCCNc1nc(N2CCN(C(=O)[C@H]([C@@H](C)CC)n3cc(CCCN=C(N)N)nn3)CC2)nc(N2CCN(C(=O)[C@H](CCCCN)n3cc(CCCC)nn3)CC2)n1	G9a inh inconclusive
CC1CCCCC1NC(=O)c1cccc(S(=O)(=O)N2CCN(C)CC2)c1 (configuration not stated)	G9a inh 44.7µM
CCN1CCN(c2ccc(S(=O)(=O)N3CCCCC3)cc2NC(=O)c2ccccc2)CC1	G9a inh 10µM
O=C(CSc1nc2ccccc2c(=O)n1CCC(=O)N1CCN(c2ccccc2)CC1)NCC1CCCO1 (configuration not stated)	PLK1 PBD block inconclusive, JMJD2A Tudor inh 56.2µM
COc1ccc(CN(C)CC(=O)Nc2cc(OC)c([N+](=O)[O-])cc2C)c(OC)c1	none
Cc1ccc(CNc2nc3c([nH]2)c(=O)n(C)c(=O)n3C)cc1	G9a inh 44.7µM
O=C(CSc1ccc(-c2ccccn2)nn1)N1CCCc2ccccc21	BAZ2B block 8.91µM, JMJD2A Tudor inh 7.94µM, G9a inh inconclusive
O=[N+]([O-])c1cccc(NN=Nc2ccccc2)c1	BAZ2B block inconclusive, JMJD2A Tudor inh inconclusive, G9a inh 45µM

Compound activity (PubChem)
